Bioassay records from PubChem BioAssay.
Only some compounds are listed: those with a hit (about 12% of all), similar ones and a draw of the others.
SARS PLpro yeast = blocks SARS-CoV papain-like protease in a yeast assay | S. cerevisiae expressing SARS-CoV PLpro, growth rescue | Potency, µM (series often up to 32.9 µM), for the others: top-dose activity, positive = growth rescue, usual class: activators | hit rate 0.19% among 330,000; calls by dose curve; note: 0% is about no effect; nearly all actives have a fitted effect of over 55% in size
Pf growth 96h = P. falciparum growth inhibition at 96 hour, primary screen for plastid delayed-death inhibitors | AID 504834 | Potency, µM (doses to about 28.7 µM), without a hit: top-dose activity change, negative = inhibition, hits mostly inhibitors | hit rate 6.9% among 320,000 | P. falciparum luciferase reporter growth, 96 h; note: % is set by controls: 0 for no effect and ±100 for the full control effect
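Delayed-death screen, second-generation endpoint: infected erythrocytes, 2% hematocrit, 0.05% parasitemia final; 96 hours at 37 C, 5% CO2; luciferase detection reagent; luminescence decrease equals reduced growth.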
Pf growth 48h = P. falciparum growth inhibition at 48 hours (one generation); hit rate 5.9% among 310,000; P. falciparum luciferase growth in erythrocytes, 48 h; Potency, µM (series often up to 28.7 µM), inactives show top-dose activity change, negative = inhibition, most hits filed as inhibitors; note: % is set by controls: 0 for no effect and ±100 for the full control effect
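Luciferase-expressing P. falciparum in infected erythrocytes (2% hematocrit, 0.1% parasitemia final) in RPMI 1640/0.5% Albumax were exposed to compound for 48 hours at 37 C, 5% CO2; growth read as luminescence.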
AmpC inh no detg = blocks E. coli AmpC beta-lactamase in detergent-free assay; AmpC nitrocefin hydrolysis, absorbance 480 nm, 0.0001% Triton; Potency, µM (doses to about 57.1 µM), for the others: at the highest dose activity change, negative = inhibition, most hits filed as inhibitors; hit rate 0.52% among 330,000;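 note: plate controls were no compound for no effect and no enzyme for full effect; nearly all actives have a fitted effect of over 20% in size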
Target sequence (P00811 whole entry, looked up): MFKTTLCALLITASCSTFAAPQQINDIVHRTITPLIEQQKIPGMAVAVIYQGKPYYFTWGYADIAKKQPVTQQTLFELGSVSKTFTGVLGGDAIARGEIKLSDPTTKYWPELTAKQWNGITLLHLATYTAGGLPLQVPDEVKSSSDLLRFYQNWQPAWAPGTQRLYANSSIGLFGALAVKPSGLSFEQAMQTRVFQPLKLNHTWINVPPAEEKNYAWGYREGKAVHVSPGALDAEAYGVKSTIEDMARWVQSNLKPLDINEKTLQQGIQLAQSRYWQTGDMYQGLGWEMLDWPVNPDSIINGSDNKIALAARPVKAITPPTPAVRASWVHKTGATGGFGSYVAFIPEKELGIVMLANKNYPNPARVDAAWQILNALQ
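AmpC (5.3 nM in the dispensed reagent) in 20 mM phosphate pH 7.0 with 0.01% (detergent screen) or 0.0001% Triton X-100 was preincubated with compounds for 15 min at room temperature. Nitrocefin was then added from an 800 uM solution, and hydrolysis was followed at 480 nm.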
Sm TGR block = blocks Schistosoma mansoni thioredoxin glutathione reductase; Q962Y6; purified TGR, DTNB reduction, TNB absorbance 405 nm; Potency, µM (top dose mostly 114 µM), inactives show at the highest dose activity change, negative = inhibition, usual class: inhibitors; hit rate 3% among 360,000; note: % is set by controls: 0 for no effect and ±100 for the full control effect; nearly all actives have a fitted effect of over 60% in size
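First, TGR (20 nM dispensed) and NADPH were mixed with compound. Second, a 15 min room-temperature incubation followed. Third, further NADPH and then DTNB were added to start the reaction. Finally, TNB absorbance was monitored kinetically.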
AmpC detergent = AmpC beta-lactamase inhibition with detergent present. P00811. AmpC hydrolysis of nitrocefin, absorbance 480 nm, 0.01% Triton. Potency, µM (top dose mostly 114 µM), without a hit: at the top dose activity change, negative = inhibition, usual class: inhibitors. hit rate 0.041% among 370,000. AID 485294;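 note: 0% = no-compound wells and -100% = no-enzyme wells; nearly all actives have a fitted effect of over 25% in size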
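20 mM phosphate pH 7.0 + 0.01% (detergent screen) or 0.0001% Triton X-100; 5.3 nM AmpC reagent; cpd preinc 15 min RT; nitrocefin (800 uM stock) to start; A480 q20 s × 4 min; Activity was normalised to no-enzyme and no-compound control wells.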
Starred values were filed as active, the others as inactive; ? = inconclusive; nt = no result shown; [ ] = dose if it differs, or a comment. Unless noted, calls come from the whole dose curve; as a rule, active = well fitted curve in the direction sought with a large enough effect; inconclusive = small, poorly fitted or top-dose-only effect, or another doubt; inactive = no such curve, though single readings can be large; an effect the other way counts as inactive or inconclusive. Potency is the fitted concentration of half-maximal effect.

SMILES	SARS PLpro yeast	Pf growth 96h	Pf growth 48h	AmpC inh no detg	Sm TGR block	AmpC detergent
COc1ccccc1-n1cnc2c(c1=O)c1nc3ccccc3nc1n2-c1ccc(C)cc1	-46.9%	?	-4.1%	-11.2%	-10.3%	-9.2%
CCOC(=O)c1c(C)nc2sc3c(c2c1-c1ccc(OC)cc1)NC(c1ccc(OC)cc1)NC3=O (stereo not given)	-5.3%	2.62µM*	?	-15.4%	3.0%	?
CCSc1nnc(-c2cccnc2)n1Cc1ccco1	-6.0%	?	-6.2%	-18.6%	35.5µM*	-9.0%
Cc1ccc2c(c1)nnn2C1CCN(CC(=O)Nc2ccc(F)cc2)CC1	-1.1%	?	?	0.2%	2.6%	-9.7%
CN(C)CCN(C(=O)/C=C/c1cccs1)c1nc2c(F)cc(F)cc2s1	-24.0%	?	11.7µM*	?	-10.9%	-8.5%
O=C(c1ccccc1)N1CCc2cc(CNS(=O)(=O)c3ccc(Cl)s3)ccc21	nt	nt	nt	nt	8.2%	-3.6%
CCCn1c(Nc2nc3ccccc3n2C)nc2ccccc21	-19.8%	7.38µM*	7.38µM*	-43.8%	1.9%	0.5%
Cc1ccc(C(=O)COC(=O)CNS(=O)(=O)c2ccccc2)cc1[N+](=O)[O-]	2.2%	22.0%	?	-17.7%	5.1%	-0.9%
O=C(Cc1ccccc1Cl)Nc1cccnc1	3.1%	?	-13.6%	-3.7%	-1.2%	0.3%
NC(=O)CC(NC(=O)c1ccccc1)c1ccc(NCCc2ccc(F)cc2)c([N+](=O)[O-])c1 (stereo not given)	1.4%	?	?	-28.9%	10.6%	6.4%
CC(C)(C)OC(=O)NCCCCCNC(=O)c1[nH]cnc1C(=O)N[C@@H](Cc1ccccc1)C(=O)OCc1ccccc1	-0.2%	11.7µM*	8.28µM*	47.2%	-1.4%	9.5%
COCCN(C(=O)CCC(=O)Nc1cc(C)on1)C(C(=O)NC1CCCC1)c1ccccc1C (stereo not given)	0.8%	1.1%	?	30.1%	4.3%	4.9%
CCCn1c2ccccc2c2cnn(CC(=O)Nc3cccc(C(=O)OCC)c3)c(=O)c21	nt	nt	nt	nt	-1.6%	11.7%
O=C(CSc1nnc(CCc2nc3ccccc3[nH]2)n1-c1ccccc1)NCc1ccco1	1.5%	?	-15.2%	-0.4%	-17.1%	1.0%
CCOC(=O)c1ccc(N2C(=O)CC(N3CCOCC3)C2=O)cc1 (stereo not given)	-22.2%	1.6%	0.7%	-3.9%	?	-9.2%
O=C(/C=C/c1cccc([N+](=O)[O-])c1)NC(=S)Nc1ccccc1C(=O)O	0.9%	2.1%	2.5%	-33.4%	17.8µM*	1.8%
CCc1nnc(NC(=O)CCS(=O)(=O)c2ccc(C)cc2)s1	3.3%	5.4%	?	-10.3%	?	-12.5%
O=C1CN(C(=O)COc2ccc([N+](=O)[O-])cc2Cl)c2ccccc2N1	-2.6%	10.4µM*	2.94µM*	-35.6%	-10.5%	-0.4%
CCOC(=O)c1ccc(NC(=O)C2(c3ccc(OC)cc3)CCCC2)cc1	1.2%	?	5.86µM*	-13.8%	4.6%	-1.0%
COCCCNC(=S)N1CCN(S(=O)(=O)c2ccc(OC)cc2)CC1	0.9%	-14.5%	?	5.4%	-0.3%	4.1%
CCCNC(=O)c1ccc2c(c1)C1C3CCC(C3)C1C(c1ccccc1)N2 (stereo not given)	-15.0%	nt	9.28µM*	4.1%	2.2%	-0.2%
O=C(Nc1c2c(nn1-c1ccc([N+](=O)[O-])cc1)CS(=O)(=O)C2)c1ccccc1F	?	-5.9%	19.5%	-14.5%	8.3%	2.6%
Cc1cccn2c(=O)c(/C=C(\C#N)C(=O)NC3CCS(=O)(=O)C3)c(Oc3ccccc3Cl)nc12 (stereo not given)	-0.2%	?	4.65µM*	61.6%	-25.7%	-0.4%
Cc1ccn2c(=O)nc(SCC(=O)N3N=C(c4cccs4)CC3c3ccc(F)cc3)nc2c1 (stereo not given)	1.8%	4.65µM*	?	68.3%	-17.0%	?
Nc1nnc2c(n1)CCCC2	3.2%	49.2%	-13.8%	0.159µM*	31.6µM*	-0.8%
SMILES	SARS PLpro yeast	Pf growth 96h	Pf growth 48h	AmpC inh no detg	Sm TGR block	AmpC detergent
COC(=O)C1=C(c2cccc3c2S(=O)(=O)c2ccccc2-3)C[C@@H]2CC[C@H]1N2C(=O)N1CCOCC1	8.2%	6.57µM*	10.4µM*	111.5%	-12.7%	7.7%
Cc1ccccc1-c1noc(CCC(=O)NCc2ccco2)n1	-2.6%	2.9%	0.9%	-14.8%	28.2µM*	2.1%
CC(=O)NCc1nc2ccccc2n1Cc1ccccc1C	-4.3%	?	-7.7%	0.0%	0.2%	?
Nc1ccc2c(c1)OCCOCCOCCOCCOCCO2	-2.2%	5.86µM*	188.2%	78.0%	-9.7%	-7.6%
COc1ccc(NC(=O)c2cc3c([nH]c2=O)CC(c2ccccc2)CC3=O)cc1 (stereo not given)	nt	nt	nt	nt	2.2%	6.3%
COC(=O)C1=C(c2ccc(OC(F)(F)F)cc2)C[C@@H]2CC[C@H]1N2C(=O)NCc1cccc2ccccc12	0.5%	1.85µM*	1.65µM*	-3.5%	3.4%	11.7%
COc1ccc(-n2c(CCc3ccccc3)nnc2SCC(=O)NCc2ccccc2)cc1	15.4%	10.4µM*	nt	28.2%	6.9%	-3.3%
CCCCCOc1ccc(Br)cc1/C(C)=N/NC1=NCCN1	-41.5%	?	5.22µM*	-3.4%	-19.4%	5.4%
COCCNC(=O)CSc1n[nH]c(=O)n1CCc1ccccc1	3.7%	6.3%	-12.3%	-18.3%	-6.9%	-5.6%
O=c1ccnc(Sc2ncccc2[N+](=O)[O-])[nH]1	26.4%	-16.5%	-6.4%	-9.4%	-6.1%	?
CC(=O)Oc1ccc(C(=O)Nc2ccc3c(c2)C(=O)N(CCC(=O)O)C3=O)cc1	-1.2%	11.7µM*	nt	-17.3%	0.3%	1.6%
Cc1ccc(N2C(=O)C(CC(=O)Nc3cccc(F)c3)N(C3CC3)C2=O)cc1 (stereo not given)	0.5%	-28.7%	19.9%	-10.9%	50.1µM*	2.4%
COc1cc(C(F)(F)F)c(C(=O)N(C)Cc2cc(Cl)cc(Cl)c2)cn1	-2.6%	1.8%	?	71.2%	-4.8%	-6.7%
COc1ccc(-n2nc(C(=O)N3CCN(c4cccc(C)c4)C(C)C3)c3c4ccccc4n(C)c3c2=O)cc1Cl (stereo not given)	nt	nt	nt	nt	-12.8%	-1.4%
COc1ccc(N(Cc2cccs2)C(=O)COc2cccc(Cl)c2)cc1	nt	nt	nt	nt	8.3%	22.4%
